KB-V1 cytotox – qHTS assay for MDR1-selective chemotherapeutics: Primary screen using the drug-selected MDR subline cells KB-V1. KB-V1 MDR cells viability, CellTiter-Glo, 72 h. Potency, µM (series often up to 46.1 µM), most hits filed as cytotoxic. 400,000 compounds, 3.4% hits; further: nearly all actives have a fitted effect of over 60% in size
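In this primary screen, KB-V1 cells overexpressing P-gp are incubated with library compounds (lowest to highest concentration) for 72 h at 37 degrees C before a luminescent ATP viability read.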
HT1080 IDH1KD tx – qHTS for induction of synthetic lethality in tumor cells producing 2HG: qHTS for the HT-1080-IDH1KD cell line; HT-1080 IDH1 knockdown viability, ATP luminescence, 48 h; Potency, µM (doses to about 46.1 µM), for inactives: at the top dose activity, negative = toxicity, usual class: cytotoxic; 360,000 compounds, 2% hits; AID 686971, 2013;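 further: 0% = DMSO wells and -100% = cell-free medium wells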
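Cytotoxicity counter-line: IDH1KD HT-1080, 48 h, CellTiter-Glo. Curves classed by r2, magnitude and activity.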
TDP1 cell noCPT – qHTS for Inhibitors of human tyrosyl-DNA phosphodiesterase 1 (TDP1): qHTS in cells in absence of CPT; DT40 Tdp1-/- hTDP1 cells, no CPT, ATP luminescence, 48 h; Potency, µM (titrated, usually from 46.2 µM), inactives show at the highest dose activity change, negative = growth inhibition, actives largely listed as inhibitors; 420,000 compounds, 15% hits; further: nearly all actives have a fitted effect of over 55% in size
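A cellular qHTS used chicken DT40 cells lacking endogenous Tdp1 but carrying stably transfected human TDP1. Compounds were applied without camptothecin, and cell growth kinetics were judged by ATP-dependent luminescence after ≥48 hr.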
HT1080NT lethal – qHTS for induction of synthetic lethality in tumor cells producing 2HG: qHTS for the HT-1080-NT fibrosarcoma cell line; 360,000 compounds, 1.6% hits; Potency, µM (titrated, usually from 46.1 µM), for the others: at the highest dose activity, negative = less viability, hits mostly cytotoxic; HT-1080-NT fibrosarcoma viability, CellTiter-Glo ATP luminescence, 48 h;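 further: NT is the 2HG producing partner of a matched IDH1 knockdown line; 0% = DMSO-treated cells and -100% = media-only wells without cells; nearly all actives have a fitted effect of over 55% in size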
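750 cells/well, RPMI + 5% FBS; 2 h settle, compound pin-transfer, 48 h at 37 degrees C. CellTiter-Glo 10 min RT, luminescence. Normalized to DMSO and media-only wells.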
DT40 TDP1 CPT – qHTS for Inhibitors of human tyrosyl-DNA phosphodiesterase 1 (TDP1): qHTS in cells in presence of CPT; chicken DT40 Tdp1-/-;hTDP1 cells + 20 nM CPT, ATP luminescence, 48 h; Potency, µM (highest dose often 46.2 µM), for the others: at the top dose activity change, negative = growth inhibition, usual class: inhibitors; 420,000 compounds, 12% hits; further: nearly all actives have a fitted effect of over 55% in size
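Chicken DT40 Tdp1-/- cells stably complemented with human TDP1 were seeded at 400 cells/well in medium containing 20 nM camptothecin, exposed to pin-transferred compounds, and grown at 37 °C for at least 48 hr. Viability was read as ATP luminescence.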
KB-3-1 cytotox – qHTS assay for MDR1-selective chemotherapeutics: Primary screen using the parental adenocarcinoma cell KB-3-1; KB-3-1 viability, CellTiter-Glo ATP luminescence, 72 h; Potency, µM (highest dose often 46.1 µM), usual class: cytotoxic; 400,000 compounds, 1.4% hits; AID 1347075, 2019; further: nearly all actives have a fitted effect of over 60% in size
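Cells are dispensed, compounds pinned in, plates held at 37 °C for 72 h, then CellTiter-Glo is added and luminescence read after 10 minutes. Cell line: parental KB-3-1 in phenol-red-free DMEM, 10% FBS.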
* hit, by the source's call; i = inactive; ? = inconclusive; . = not tested or not shown; ! = not confirmed by another sample. Sampled rows, rich in hits. Any-hit rate of the full collection: about 19%. The call rests on the fitted dose curve; in most records, active means well fitted curve in the direction sought with a large enough effect; inconclusive means small, poorly fitted or top-dose-only effect, or another doubt; inactive means no such curve, though single readings can be large; an effect the other way counts as inactive or inconclusive. Unless noted, on the % scale 0 is the no-effect control and ±100 the full control effect; potency means the concentration at half of the fitted maximal effect.

SMILES | KB-V1 cytotox | HT1080 IDH1KD tx | TDP1 cell noCPT | HT1080NT lethal | DT40 TDP1 CPT | KB-3-1 cytotox
COc1cc2c(cc1OC)-c1c(OC)c(OC)cc3c1C(C2)N(C)CC3 (stereo unspecified) | ? | -3% | ? | -1% | ? | i
Fc1ccc(N2CCN(c3ncnc4c3nc3n4CCCCC3)CC2)cc1 | i | . | 18µM* | . | -19% | ?
Cn1cccc1-c1cccnc1 | . | . | -2% | . | -8% | .
CCC(C)C1NC(=O)C(NC(=O)C(CC(C)C)N(C)C(=O)C2CCCN2C(=O)C(C)O)C(C)OC(=O)C(Cc2ccc(OC)cc2)N(C)C(=O)C2CCCN2C(=O)C(CC(C)C)NC(=O)[C@H](C)C(=O)[C@H](C(C)C)OC(=O)CC1O (stereo partly specified) | 8.2µM* | 0.013µM* | 0.029µM* | 0.23µM* | 0.037µM* | 0.16µM*
C[N+](C)(C)CC#CCOC(=O)Nc1cccc(Cl)c1 | i | 2% | ? | 9% | ? | i
Cc1cc(-c2ccccc2)cc(-c2ccccc2)[n+]1CCc1ccccc1 | i | -88% | 0.21µM* | -92% | 0.18µM* | ?
COc1ccc(OCC(=O)N2CCN(Cc3ccc(SC)cc3)CC2)cc1 | i | -10% | 23µM*! | -4% | ? | i
COc1cccc(C2CCN(C)C2)c1 (stereo unspecified) | i | 0% | ? | -1% | -2% | i
O=C(Nc1cccc(F)c1)N1CC2(CCN(C(=O)Oc3ccccc3)CC2)C1 | . | . | ? | . | 9% | .
COc1c(C)cc(Br)cc1C(=O)Nc1ccc(-c2nc3ncccc3o2)cc1 | i | . | 4.6µM* | . | 6.5µM* | i
CCOC(=O)[C@]12Cc3ccccc3[C@H]1N(CCC(=O)OC)C(=O)c1ccccc12 | 5.2µM* | ? | 16µM* | ? | 18µM* | 5.2µM*
CNCC(C)c1ccccc1 (stereo unspecified) | i | ? | -18% | 16% | 1% | i
O=C(c1ccc(Cl)cc1)C1CCCN(Cc2cccc3ncccc23)C1 (stereo unspecified) | ? | ? | 15µM* | ? | 18µM* | ?
Cc1ccc(N)c(C(=O)c2ccccc2)c1 | i | 0% | -13% | 0% | -1% | i
CN(C[C@H](Cc1ccccc1)N(C[C@H](Cc1ccccc1)N(CC1(c2ccccc2)CC1)N=O)N=O)N=O | i | -7% | 18µM* | ? | ? | i
O=C(Cc1cc(=O)oc2cc(O)ccc12)NN=Cc1ccc(N(CCCl)CCCl)cc1 | i | -29% | ? | -29% | ? | i
Cc1nc2cc(C(F)(F)F)ccc2n1C1CCN(Cc2nnnn2CCc2ccccc2)CC1 | ? | ? | 13µM* | 18µM* | 18µM* | ?
COC(=O)C1=C(c2cccc(OCc3ccccc3)c2)C[C@@H]2CC[C@H]1N2C(=O)NCCOc1ccc(OC)cc1 | ? | -3% | ? | -2% | 23µM* | ?
